Experimental data from the supplement of paper PMC10849652.
Targets with a hit are over-represented here; the source holds about 7,900 in all. About 0.6% of all pairs of compound and target were hits.

Legend:
Assay in all cases: log2 fold change, soluble protein after heating vs DMSO (PISA); higher = thermal stabilisation; K562 cells, 10 uM, 30 min; active = over 0.2 and 3.5 SD of the protein, either way, in both replicates (recomputed)
[1] = compound: NC(=O)c1cnc(N[C@@H]2CCCC[C@@H]2N)nc1Nc1cccc(-n2nccn2)c1
Outline: (§1)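 For each measurement, 10 μM compound was applied for 30 min to K562 cells at 2×10^6 cells/mL. Aliquots were heated for 3 min across 48°C-58°C, pooled, and extracted in PBS with 0.5% NP-40 at 4°C; the supernatant after 21,000xg for 90 min was soluble protein. This was quantified by TMTpro 16plex LC-MS/MS with channel sums equalised, and thermal stability was reported relative to control samples from duplicates, on a log2 fold-change scale.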

[2] = compound: NC1(c2ccc(-c3nc4ccn5c(=O)[nH]nc5c4cc3-c3ccccc3)cc2)CCC1
Outline: as §1

[3] = compound: NCC(=O)Nc1ccc(-n2nc(C(F)(F)F)cc2-c2ccc3c(ccc4ccccc43)c2)cc1
Outline: as §1

citarinostat = compound: O=C(CCCCCCNC(=O)c1cnc(N(c2ccccc2)c2ccccc2Cl)nc1)NO [citarinostat]
Outline: as §1

silmitasertib = compound: O=C(O)c1ccc2c(c1)nc(Nc1cccc(Cl)c1)c1ccncc12 [silmitasertib]
Outline: as §1

[4] = compound: O=C1NC(=O)C(c2cnc3ccccn23)=C1c1cn2c3c(cc(F)cc13)CN(C(=O)N1CCCCC1)CC2
Outline: as §1

[5] = compound: c1cc(OCCN2CCCCC2)cc(-c2n[nH]c3ccc(-c4nnc[nH]4)cc23)c1
Outline: as §1

entospletinib = compound: c1cn2cc(-c3ccc4cn[nH]c4c3)nc(Nc3ccc(N4CCOCC4)cc3)c2n1 [entospletinib]
Outline: as §1

[6] = compound: NC(=O)Nc1cc(-c2cccc(F)c2)sc1C(=O)N[C@H]1CCCNC1
Outline: as §1

entinostat = compound: Nc1ccccc1NC(=O)c1ccc(CNC(=O)OCc2cccnc2)cc1 [entinostat]
Outline: as §1

vorinostat = compound: O=C(CCCCCCC(=O)Nc1ccccc1)NO [vorinostat]
Outline: as §1

Measured: log2 fold change

CLINT1 (UniProt Q14677)
Sequence of UniProt Q14677 (Q14677 whole entry, looked up): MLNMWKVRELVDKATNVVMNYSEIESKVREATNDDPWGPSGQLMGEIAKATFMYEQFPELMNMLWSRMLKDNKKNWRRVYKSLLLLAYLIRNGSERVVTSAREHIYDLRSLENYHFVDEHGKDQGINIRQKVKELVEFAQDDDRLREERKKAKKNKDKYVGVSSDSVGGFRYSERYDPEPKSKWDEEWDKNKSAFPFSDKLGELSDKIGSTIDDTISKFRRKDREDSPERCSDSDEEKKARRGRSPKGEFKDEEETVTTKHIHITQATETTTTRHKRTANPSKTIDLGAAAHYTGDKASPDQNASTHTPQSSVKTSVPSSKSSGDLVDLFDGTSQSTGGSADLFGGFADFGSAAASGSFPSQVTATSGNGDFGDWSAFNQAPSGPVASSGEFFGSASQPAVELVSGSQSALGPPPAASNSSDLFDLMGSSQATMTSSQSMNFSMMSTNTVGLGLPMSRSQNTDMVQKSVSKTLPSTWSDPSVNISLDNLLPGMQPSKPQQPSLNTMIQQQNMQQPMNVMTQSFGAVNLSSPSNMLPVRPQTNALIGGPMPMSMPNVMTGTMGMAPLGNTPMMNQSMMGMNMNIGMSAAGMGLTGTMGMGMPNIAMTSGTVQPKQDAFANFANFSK
inactive: [1] 0.001 | [2] 0.037 | [3] 0.034 | citarinostat -0.146 | silmitasertib 0.021 | [4] 0.058 | [5] 0.062 | entospletinib 0.16

CCNL1 (UniProt Q9UK58)
inactive: [2] -0.224 | silmitasertib -0.173

CA1 (UniProt E5RIF9)
inactive: [3] -0.029 | [4] -0.026

CASK (UniProt O14936)
inactive: [1] 0.026

CSNK1A1 isoform 3 (UniProt P48729)
inactive: [2] -0.204 | silmitasertib 0

CCM2 isoform 2 (UniProt Q9BSQ5)
inactive: [6] -0.103 | [2] -0.09 | [3] -0.067 | vorinostat -0.038 | citarinostat -0.073 | silmitasertib 0.048 | [4] -0.136 | [5] 0.069 | entospletinib -0.019
active: entinostat 0.326

CCDC82 (UniProt Q8N4S0)
inactive: [1] -0.083 | [2] -0.146 | [3] -0.063 | citarinostat 0.023 | silmitasertib 0.047 | [4] -0.169 | [5] 0.046 | entospletinib 0.021

COMMD1 (UniProt Q8N668)
inactive: [6] -0.043 | [2] 0.051 | [3] -0.069 | entinostat 0.008 | vorinostat -0.032 | citarinostat 0.039 | silmitasertib -0.021 | [4] -0.018 | [5] -0.065 | entospletinib -0.013

C5orf30 (UniProt Q96GV9)
inactive: [1] -0.191 | [4] -0.051

CARD9 (UniProt Q9H257)
inactive: [1] 0.37

C6orf120 (UniProt Q7Z4R8)
inactive: [6] 0.068 | [3] -0.018 | entinostat 0.083 | citarinostat 0.031 | [5] -0.141 | entospletinib -0.013

CLN3 (UniProt Q13286)
Sequence of UniProt Q13286 (Q13286 whole entry, looked up): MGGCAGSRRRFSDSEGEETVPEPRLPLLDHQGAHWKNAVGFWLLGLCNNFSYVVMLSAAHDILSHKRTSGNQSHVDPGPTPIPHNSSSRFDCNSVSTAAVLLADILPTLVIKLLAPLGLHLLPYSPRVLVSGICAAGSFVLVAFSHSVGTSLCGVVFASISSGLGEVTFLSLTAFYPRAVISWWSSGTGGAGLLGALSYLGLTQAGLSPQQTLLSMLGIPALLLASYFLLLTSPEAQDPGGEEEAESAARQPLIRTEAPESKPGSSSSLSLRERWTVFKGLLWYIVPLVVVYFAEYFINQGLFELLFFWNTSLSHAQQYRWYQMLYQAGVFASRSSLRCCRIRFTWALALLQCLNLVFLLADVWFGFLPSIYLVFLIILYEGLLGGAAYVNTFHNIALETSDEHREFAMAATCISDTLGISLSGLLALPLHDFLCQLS
inactive: [2] -0.112 | [3] -0.124 | citarinostat 0.042 | silmitasertib 0.025 | [4] 0.072 | [5] -0.033 | entospletinib 0.065

CFAP58 (UniProt Q5T655)
Sequence of UniProt Q5T655 (Q5T655 whole entry, looked up): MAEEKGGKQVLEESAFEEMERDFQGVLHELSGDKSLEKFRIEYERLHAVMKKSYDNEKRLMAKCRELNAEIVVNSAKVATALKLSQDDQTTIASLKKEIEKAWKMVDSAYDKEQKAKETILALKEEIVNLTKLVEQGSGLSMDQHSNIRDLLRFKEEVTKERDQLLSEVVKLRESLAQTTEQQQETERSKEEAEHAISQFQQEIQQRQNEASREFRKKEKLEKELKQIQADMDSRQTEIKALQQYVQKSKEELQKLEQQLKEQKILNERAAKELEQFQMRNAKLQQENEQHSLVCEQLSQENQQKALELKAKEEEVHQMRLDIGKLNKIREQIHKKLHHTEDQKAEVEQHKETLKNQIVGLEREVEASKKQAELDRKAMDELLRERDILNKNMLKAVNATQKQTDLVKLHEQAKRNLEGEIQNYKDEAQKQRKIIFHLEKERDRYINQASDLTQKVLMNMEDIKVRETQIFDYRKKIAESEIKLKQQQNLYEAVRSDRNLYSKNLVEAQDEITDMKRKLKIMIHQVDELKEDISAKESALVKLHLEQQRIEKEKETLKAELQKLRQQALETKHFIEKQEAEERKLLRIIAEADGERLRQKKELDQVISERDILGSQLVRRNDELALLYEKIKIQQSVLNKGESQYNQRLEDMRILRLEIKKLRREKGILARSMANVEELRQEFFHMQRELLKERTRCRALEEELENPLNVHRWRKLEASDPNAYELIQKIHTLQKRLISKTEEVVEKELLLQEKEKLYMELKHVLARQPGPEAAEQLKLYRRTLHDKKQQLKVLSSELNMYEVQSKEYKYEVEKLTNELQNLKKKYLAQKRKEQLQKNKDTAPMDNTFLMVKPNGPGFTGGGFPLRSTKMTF
inactive: [2] 0.028 | vorinostat 0.018 | citarinostat -0.357 | silmitasertib -0.008 | [5] 0.392
active: entospletinib -1.11

CRLS1 (UniProt Q9UJA2)
Sequence of UniProt Q9UJA2 (Q9UJA2 whole entry, looked up): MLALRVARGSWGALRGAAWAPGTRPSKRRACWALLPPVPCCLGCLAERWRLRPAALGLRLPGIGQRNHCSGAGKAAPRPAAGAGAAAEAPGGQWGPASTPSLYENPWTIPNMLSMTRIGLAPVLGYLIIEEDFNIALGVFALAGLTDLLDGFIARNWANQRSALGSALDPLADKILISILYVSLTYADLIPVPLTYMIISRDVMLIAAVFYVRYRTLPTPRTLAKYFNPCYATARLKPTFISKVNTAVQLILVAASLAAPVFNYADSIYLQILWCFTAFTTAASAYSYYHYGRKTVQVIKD
inactive: [2] 0.027 | [3] 0.06 | entinostat 0.151 | vorinostat -0.005 | citarinostat 0.012 | silmitasertib 0.017 | [5] -0.051 | entospletinib -0.036
active: [6] 0.323

CEBPZOS (UniProt A8MTT3)
inactive: [1] 0.022 | [2] -0.124 | [3] 0.028 | vorinostat -0.03 | citarinostat -0.011 | silmitasertib 0.018 | [5] -0.056 | entospletinib 0.203

COMMD3-BMI1 (UniProt R4GMX3)
inactive: [6] 0.003 | [1] 0.076 | entinostat -0.062 | vorinostat 0.109 | [4] -0.012

CRTC3 (UniProt Q6UUV7)
active: [6] -0.754
inactive: [2] -0.007 | [3] 0.001 | entinostat 0.057 | silmitasertib 0.098 | [4] 0.025

CNRIP1 (UniProt Q96F85)
active: [4] 0.738
inactive: [2] 0.258 | silmitasertib -0.13

CLASP2 (UniProt O75122)
Sequence of UniProt O75122 (O75122 whole entry, looked up): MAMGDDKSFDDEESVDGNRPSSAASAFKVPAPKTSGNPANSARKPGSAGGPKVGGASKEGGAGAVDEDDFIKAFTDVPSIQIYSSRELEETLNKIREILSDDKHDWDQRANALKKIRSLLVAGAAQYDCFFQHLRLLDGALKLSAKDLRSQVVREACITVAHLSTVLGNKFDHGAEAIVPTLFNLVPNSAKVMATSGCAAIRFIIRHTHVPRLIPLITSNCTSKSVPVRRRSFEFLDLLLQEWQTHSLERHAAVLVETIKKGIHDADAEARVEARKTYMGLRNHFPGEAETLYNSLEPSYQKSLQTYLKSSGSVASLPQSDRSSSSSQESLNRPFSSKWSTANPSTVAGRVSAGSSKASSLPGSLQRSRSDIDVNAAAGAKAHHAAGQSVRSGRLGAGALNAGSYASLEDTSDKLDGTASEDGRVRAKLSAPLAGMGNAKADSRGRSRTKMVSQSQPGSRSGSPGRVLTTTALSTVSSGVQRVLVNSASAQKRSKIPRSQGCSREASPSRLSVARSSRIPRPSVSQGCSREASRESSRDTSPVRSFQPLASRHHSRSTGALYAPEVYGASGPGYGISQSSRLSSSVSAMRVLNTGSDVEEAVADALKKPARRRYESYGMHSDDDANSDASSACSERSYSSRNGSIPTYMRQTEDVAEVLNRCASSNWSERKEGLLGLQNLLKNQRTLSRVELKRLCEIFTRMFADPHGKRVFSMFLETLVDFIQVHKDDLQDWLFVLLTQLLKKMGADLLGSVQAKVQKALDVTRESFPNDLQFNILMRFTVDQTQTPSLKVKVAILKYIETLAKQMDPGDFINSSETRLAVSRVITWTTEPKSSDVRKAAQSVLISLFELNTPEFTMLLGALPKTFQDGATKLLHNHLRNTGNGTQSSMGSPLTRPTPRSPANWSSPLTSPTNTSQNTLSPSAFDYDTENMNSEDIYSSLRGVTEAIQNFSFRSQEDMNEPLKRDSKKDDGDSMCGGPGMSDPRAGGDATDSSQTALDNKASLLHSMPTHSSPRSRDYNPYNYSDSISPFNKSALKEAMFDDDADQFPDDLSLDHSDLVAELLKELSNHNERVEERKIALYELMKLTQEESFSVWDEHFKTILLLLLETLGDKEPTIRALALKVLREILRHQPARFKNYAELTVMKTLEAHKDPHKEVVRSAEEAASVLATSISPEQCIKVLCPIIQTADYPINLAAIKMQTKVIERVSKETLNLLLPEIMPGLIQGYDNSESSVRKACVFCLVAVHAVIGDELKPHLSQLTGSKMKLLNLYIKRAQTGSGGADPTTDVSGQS
inactive: [1] -0.049 | [2] 0.046 | citarinostat 0.143 | silmitasertib 0.083 | [5] 0.08 | entospletinib -0.003

CKS2 (UniProt P33552)
Sequence of UniProt P33552 (P33552 whole entry, looked up): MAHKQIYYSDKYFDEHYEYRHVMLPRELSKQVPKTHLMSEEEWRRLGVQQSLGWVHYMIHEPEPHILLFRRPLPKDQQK
inactive: [1] -0.021 | [2] -0.039 | vorinostat 0.28 | citarinostat -0.092 | silmitasertib 0.065 | [5] -0.071 | entospletinib 0.04

CFAP47 (UniProt Q6ZTR5)
inactive: [1] 0.022 | [3] -0.024 | citarinostat -0.042 | [4] -0.025 | [5] -0.008 | entospletinib -0.052

CASP7 isoform 3 (UniProt P55210)
Sequence of UniProt P55210 (P55210 whole entry, looked up): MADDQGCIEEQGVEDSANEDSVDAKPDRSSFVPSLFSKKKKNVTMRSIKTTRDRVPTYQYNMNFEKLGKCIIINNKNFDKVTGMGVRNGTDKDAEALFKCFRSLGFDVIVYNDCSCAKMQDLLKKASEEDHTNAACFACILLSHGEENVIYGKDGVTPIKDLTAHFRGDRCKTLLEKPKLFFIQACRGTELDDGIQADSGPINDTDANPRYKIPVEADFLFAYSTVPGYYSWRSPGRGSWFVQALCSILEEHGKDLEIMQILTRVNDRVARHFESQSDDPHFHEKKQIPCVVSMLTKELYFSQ
inactive: vorinostat 0.044 | citarinostat -0.058 | [4] -0.048 | [5] 0.021 | entospletinib 0

CD84 (UniProt Q9UIB8)
Sequence of UniProt Q9UIB8 (Q9UIB8 whole entry, looked up): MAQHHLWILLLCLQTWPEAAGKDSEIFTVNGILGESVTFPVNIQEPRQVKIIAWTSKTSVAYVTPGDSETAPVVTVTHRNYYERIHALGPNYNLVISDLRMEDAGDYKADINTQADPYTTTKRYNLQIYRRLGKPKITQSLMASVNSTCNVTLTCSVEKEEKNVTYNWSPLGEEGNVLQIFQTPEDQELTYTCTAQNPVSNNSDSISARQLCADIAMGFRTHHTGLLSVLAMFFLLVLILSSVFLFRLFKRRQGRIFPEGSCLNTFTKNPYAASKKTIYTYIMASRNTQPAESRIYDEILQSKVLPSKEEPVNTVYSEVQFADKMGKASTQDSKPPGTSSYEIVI
inactive: [6] -0.182 | [1] -0.036 | entinostat 0.234 | [4] 0.084

CREB3L2 (UniProt Q70SY1)
inactive: [1] -0.102 | [2] -0.074 | [3] 0.035 | silmitasertib 0.023 | [4] -0.076

CCDC187, A0A1W2PQX5
inactive: [1] -0.147 | vorinostat -0.042 | [4] -0.048

CCDC57 (UniProt Q2TAC2)
inactive: [6] -0.025 | [2] -0.014 | [3] -0.04 | entinostat -0.031 | citarinostat 0.008 | silmitasertib -0.038 | [4] -0.002 | [5] -0.11 | entospletinib -0.044

CCND3 (UniProt P30281)
Sequence of UniProt P30281 (P30281 whole entry, looked up): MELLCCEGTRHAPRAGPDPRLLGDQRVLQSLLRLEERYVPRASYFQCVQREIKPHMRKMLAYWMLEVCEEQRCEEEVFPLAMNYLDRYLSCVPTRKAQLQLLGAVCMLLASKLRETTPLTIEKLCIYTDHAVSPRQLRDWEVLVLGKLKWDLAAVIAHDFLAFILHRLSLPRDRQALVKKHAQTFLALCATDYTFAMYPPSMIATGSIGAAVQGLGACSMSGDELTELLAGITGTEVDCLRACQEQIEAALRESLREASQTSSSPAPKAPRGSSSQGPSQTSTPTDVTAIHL
inactive: [1] -0.204 | [2] -0.001 | [3] 0.184 | vorinostat 0.048 | citarinostat 0 | silmitasertib 0.28 | [4] 0.069 | [5] 0.183 | entospletinib -0.154

CCDC167 (UniProt Q9P0B6)
inactive: [6] 0.014 | [2] 0.046 | entinostat 0.031 | vorinostat 0.008 | citarinostat -0.014 | silmitasertib 0.135 | [4] 0.038 | [5] 0.009 | entospletinib 0.034

CRTC1 isoform 2 (UniProt Q6UUV9)
inactive: [6] -0.132 | [1] -0.151 | [3] 0.01 | entinostat 0.044 | vorinostat 0.012 | [4] -0.371

CD68 (UniProt P34810)
Sequence of UniProt P34810 (P34810 whole entry, looked up): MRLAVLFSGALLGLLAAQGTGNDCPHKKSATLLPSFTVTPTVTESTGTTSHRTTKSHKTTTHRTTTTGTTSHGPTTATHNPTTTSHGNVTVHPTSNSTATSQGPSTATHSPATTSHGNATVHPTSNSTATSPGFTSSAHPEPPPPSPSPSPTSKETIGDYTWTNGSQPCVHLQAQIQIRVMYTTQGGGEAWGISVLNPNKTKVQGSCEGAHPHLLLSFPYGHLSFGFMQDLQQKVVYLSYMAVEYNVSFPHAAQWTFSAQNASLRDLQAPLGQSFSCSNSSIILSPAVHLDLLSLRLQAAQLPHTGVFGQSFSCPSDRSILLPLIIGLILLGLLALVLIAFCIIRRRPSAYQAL
inactive: [6] 0.039 | [2] -0.106 | entinostat -0.33 | silmitasertib 0.07

CS (UniProt F8VU34)
inactive: citarinostat -0.298 | [5] -0.393 | entospletinib 0.063

CDK2AP2 (UniProt O75956)
inactive: [1] -0.05 | [2] 0.14 | citarinostat 0.009 | silmitasertib -0.094 | [4] -0.062 | [5] -0.1 | entospletinib 0.101

CAD (UniProt H7BZB3)
inactive: [1] 0.124

CEMIP2 (UniProt Q9UHN6)
inactive: [1] 0.072 | [2] -0.243 | [3] -0.072 | vorinostat 0.038 | citarinostat 0.124 | silmitasertib 0.057 | [4] 0.034 | [5] -0.078 | entospletinib 0.04
